This note sets out measurements from PubChem BioAssay AID1259420 (Broad Institute, 2018).

Each structure is given as a SMILES string. In all, about 1,000 compounds went through this assay and about 250 (25%) were called active. About 31% were inconclusive and are not listed. How the calls were made is not given here. The list is a sample of the results. Measured potencies and affinities stand elsewhere.

The nature of the assay: compound activity on host-cell Toxoplasma growth – dose response (AID 1259420).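 Further: host cells were HeLa; final incubation lasted 72 hours.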 To be noted: Toxoplasma gondii growth in host cells, no IFN-gamma.

With `C[C@H]1[C@H](NC(=O)/C(=N\OC(C)(C)C(=O)O)c2csc(N)n2)C(=O)N1S(=O)(=O)O`, the max activity (at 19.5 µM unless noted) is -8.75% [at 1.35 µM] (inactive).
For the molecule `CCc1cnc(N2[C@H](C#N)[C@@H](c3ccc(C#Cc4ccccc4F)cc3)[C@H]2CO)s1`, the max activity is 8.24% (inactive) (at 10 µM) and 32.4% (inactive) (at 19.5 µM).
Take `CCS(=O)(=O)N1CC(=O)N2[C@H](CO)[C@@H](c3ccc(-c4cccc(F)c4)cc3)[C@@H]2C1`: the max activity is 7.66% (inactive) (at 0.6 µM) and -9.75% (inactive) (at 1.2 µM).
As for `OC[C@H]1[C@H](c2ccc(C#Cc3ccccc3F)cc2)[C@H]2CN(CC3CCOCC3)CCCCN21`, where the note is “at 19.5 µM unless noted”, the max activity is 7.1% [at 0.16 µM] (inactive).
Still for that read-out and setting: then `CCc1cnc(N2[C@@H](C#N)[C@@H](c3ccc(C4=CCCCC4)cc3)[C@@H]2CO)s1`, with -7.27% (inactive); and `CCS(=O)(=O)N1[C@H](CO)[C@@H](c2ccc(C#Cc3ccccc3F)cc2)[C@@H]1C#N`, with 10.1% [at 2.35 µM] (inactive); and `OC[C@@H]1[C@@H](c2ccc(C#Cc3ccccc3F)cc2)[C@H]2CN(CC3CCOCC3)CCCCN12`, with 24.4% (inactive).
In the case of `CCC(=O)N1CC(=O)N2[C@@H](CO)[C@@H](c3ccc(C#CCC(C)C)cc3)[C@@H]2C1`, where the note is “at 19.5 µM unless noted”, the max activity was 8.67% [at 0.3 µM] (inactive).
Same read-out and setting: with `O=C(NC1CCCCC1)N1C[C@@H]2N[C@H](C1)C2c1ccc(-c2ccc(F)cc2)cc1` (stereo partly drawn) the figure was 22.3% [at 10 µM] (inactive); with `COC[C@@H]1CN(CC2CC2)C[C@@]12CCN(CCc1ccccc1)C2`, 18.3% (inactive); with `N#Cc1cccc(-c2ccc3c(c2)[C@@H]2[C@@H](CCN2C(=O)c2ccccc2F)[C@@H](CO)N3)c1`, -14.2% [at 1.2 µM] (inactive).
On the same count and under the same terms, with `Cc1ccccc1S(=O)(=O)N1CCCCN2[C@H](CO)[C@H](c3ccc(C#CCN(C)C)cc3)[C@H]2C1` the figure was 8.8% (inactive).
`CCN1CC(C(=O)O)CN2CCN(C(=O)c3ccncc3F)CC2C1` (stereo not drawn): under “at 19.5 µM unless noted”, the max activity was -9.96% [at 1.2 µM] (inactive).
On the same count and under the same terms, with `CC[C@H](C(=O)N1CCCC[C@H]1C(=O)O[C@H](CCc1ccc(OC)c(OC)c1)c1cccc(OCC(=O)NCCNC(=O)COc2cccc([C@@H](CCc3ccc(OC)c(OC)c3)OC(=O)[C@@H]3CCCCN3C(=O)[C@@H](CC)c3cc(OC)c(OC)c(OC)c3)c2)c1)c1cc(OC)c(OC)c(OC)c1` the figure was -10.8% [at 5 µM] (inactive); with `C1=CC[C@H]2CN(c3ncnc4[nH]ccc34)C[C@H]2C1`, 15.7% [at 10 µM] (inactive); with `CCN1CCn2c(-c3cccc(F)c3)cnc2C12CCN(c1ncccn1)CC2`, -16.6% [at 2.6 µM] (inactive).
Regarding `FC(F)(F)C1CN(c2cc(-c3ccccc3)nc3ccccc23)CCO1` (stereo not drawn), where the note is “at 19.5 µM unless noted”, the max activity was -8.74% [at 1.2 µM] (inactive).
For `Fc1ccc(F)c(CN2[C@@H]3CNC[C@H]2C3c2ccc(-c3ccncc3)cc2)c1` (stereo partly drawn), the max activity is, setting by setting: (at 0.16 µM) -17.4% (inactive); (at 10 µM) -4.19% (inactive).
`C/C=C/c1ccc(C2[C@H]3CNC[C@@H]2N3Cc2ccc3c(c2)OCO3)cc1` (stereo partly drawn): the max activity (at 19.5 µM unless noted) was 11.3% (inactive).
Same read-out and setting: then `C[C@@H]1CN([C@@H](C)CO)C(=O)Cc2cc(NS(=O)(=O)c3ccc(Cl)cc3)ccc2O[C@@H]1CN(C)C(=O)Nc1ccc(C(F)(F)F)cc1`, with 23.3% (inactive); and `CC(C)N1CCC(c2ccnc3c(C(=O)N4CCCN(C)CC4)ncn23)CC1`, with -10.4% [at 5 µM] (inactive).
In the case of `N#C[C@H]1[C@@H](c2ccc(-c3cccc(F)c3)cc2)[C@H](CO)N1C(=O)NC1CCCC1`, the max activity runs as follows: (at 1.2 µM) -11.5% (inactive); (at 19.5 µM) 14.4% (inactive).
In the case of `N#C[C@@H]1[C@H](c2ccc(-c3cccc(F)c3)cc2)[C@@H](CO)N1C(=O)NC1CCCC1`, for the setting “at 19.5 µM unless noted”, the max activity was 22.7% (inactive).
As for `N#C[C@@H]1[C@@H](c2ccc(C#Cc3cccnc3)cc2)[C@@H](CO)N1C(=O)NC1CCCCC1`, where the note is “at 19.5 µM unless noted”, the max activity was -10.9% (inactive).
Regarding `C/C=C/c1ccc([C@H]2[C@H](CO)N3C(=O)CN(C(=O)NC4CCCCC4)C[C@@H]23)cc1`, the max activity (at 19.5 µM unless noted) was -12.8% (inactive).
The same measure, in the same setting: with `N#C[C@H]1[C@H](c2ccc(-c3cccc(F)c3)cc2)[C@H](CO)N1C(=O)NC1CCCC1` the figure was 27.1% (inactive).
Same read-out and setting: with `COCC(=O)N1[C@H](C#N)[C@H](c2ccc(C#CCC3CCCC3)cc2)[C@@H]1CO` the figure was 6.51% [at 10 µM] (inactive); with `CCC(C)NC(=O)Cn1c(=O)c(S(=O)(=O)c2ccccc2)cc2ccccc21` (stereo not drawn), -6.38% [at 1.2 µM] (inactive).
The same measure, in the same setting: then `COc1ccc(CN2C[C@@H]3CN(Cc4cnn(C)c4)C[C@H]3C2=O)cc1`, with -13% [at 10 µM] (inactive); and `Cc1cccc(S(=O)(=O)N2C[C@H]3[C@@H](c4ccccc42)[C@@H](CO)N3C(=O)c2ccccc2)c1`, with 6.73% [at 0.16 µM] (inactive).
As for `COCCC(=O)N1C[C@H](OCc2ccccn2)[C@@H]2COC[C@@H]21`, under “at 19.5 µM unless noted”, the max activity was -16.7% [at 0.3 µM] (inactive).
With `Oc1cccc(-c2nccn2-c2cccc(-c3ccn[nH]3)c2)c1`, the max activity (at 19.5 µM unless noted) is -6.88% [at 10 µM] (inactive).
Same read-out and setting: then `O=S(=O)(Cc1ccccc1)N1CC2CN(Cc3cccc(Cl)c3)CC2C1` (stereo not drawn), with 19.1% (inactive); and `Cc1ccccc1-c1ccc([C@H]2[C@@H](CO)N3C(=O)CN(C(=O)c4ccncc4)C[C@H]23)cc1`, with -12.2% [at 5 µM] (inactive).
Same read-out and setting: then `CC(C)CNc1nc2c(cc1C(=O)NC(C)C)CCN(c1ccncn1)CC2`, with -10.6% [at 5 µM] (inactive); and `COc1ccccc1-c1ccc([C@@H]2[C@H]3CN(C(=O)c4cccnc4)CCCCN3[C@H]2CO)cc1`, with 9.09% [at 0.16 µM] (inactive).
Same read-out and setting: then `O=C(Nc1ccccc1F)N1CCCCN2[C@H](C1)[C@H](c1ccc(/C=C/c3ccccc3)cc1)[C@@H]2CO`, with 13.2% (inactive); and `COc1ccccc1-c1ccc([C@@H]2[C@H](CO)N3CCCCN(C(=O)c4cccnc4)C[C@@H]23)cc1`, with 16.2% (inactive); and `COc1ccccc1-c1ccc([C@@H]2[C@@H](CO)N3CCCCN(C(=O)c4cccnc4)C[C@@H]23)cc1`, with -4.65% [at 5 µM] (inactive).
Take `CCN1C(=O)CO[C@H]2CN(C(=O)c3cnc4ccccc4c3)C[C@@H]21`: the max activity (at 19.5 µM unless noted) was -7.5% [at 0.16 µM] (inactive).
As for `Cn1cnc2c1C(C(=O)O)CN(C(=O)c1ccsc1)C2` (stereo not drawn), the max activity (at 19.5 µM unless noted) was -15.3% [at 10 µM] (inactive).
Still for that read-out and setting: with `CCn1cc(NC(=O)c2cccc(CN3C[C@@H](C)O[C@@H](C)C3)c2)nn1` the figure was -7.36% [at 0.3 µM] (inactive); with `CN(C)C(=O)c1ccc2nnc3ncn(Cc4ccccc4)c3c2c1`, 9.7% [at 2.6 µM] (inactive).
With `CS(=O)(=O)N1CC(=O)N2[C@H](C1)[C@@H](c1ccc(C#Cc3ccc(F)cc3)cc1)[C@@H]2CO`, the max activity (at 19.5 µM unless noted) is 5.83% [at 2.6 µM] (inactive).
The same measure, in the same setting: then `O=C(Cc1ccccn1)N1CC(=O)N2[C@H](C1)[C@H](c1ccc(C#CCC3CCCC3)cc1)[C@@H]2CO`, with 12.6% (inactive); and `O=C(Cc1ccccn1)N1CC(=O)N2[C@H](CO)[C@@H](c3ccc(C#CCC4CCCC4)cc3)[C@H]2C1`, with 20.5% (inactive); and `CS(=O)(=O)N1CC(=O)N2[C@H](CO)[C@@H](c3ccc(C#Cc4ccc(F)cc4)cc3)[C@H]2C1`, with 15.4% (inactive).
Same read-out and setting: with `O=C(c1ccc(F)cc1)N1CC(=O)N2[C@H](CO)[C@@H](c3ccc(C#CCC4CCCC4)cc3)[C@@H]2C1` the figure was 23.3% (inactive); with `O=C(Cc1ccccn1)N1CC(=O)N2[C@H](CO)[C@@H](c3ccc(C#CCC4CCCC4)cc3)[C@@H]2C1`, 18.5% (inactive).
The same measure, in the same setting: with `CS(=O)(=O)N1CCOC2C(COc3ncccn3)CCC21` (stereo not drawn) the figure was -15% [at 0.3 µM] (inactive); with `CCOC(=O)c1c(C)[nH]c(-c2ccccc2)c1-c1ccccc1`, 4.75% [at 10 µM] (inactive).
On to `O=C(O)c1ccc(C2C(=O)NNCC2N2CCCC2)s1` (stereo not drawn), for which the max activity is 8.24% (inactive) (at 0.16 µM) and 10.9% (inactive) (at 19.5 µM).
As to `Fc1cccnc1OC1COC2(CCN(Cc3ccsc3)CC2)C1` (stereo not drawn), for the setting “at 19.5 µM unless noted”, the max activity was 18.6% (inactive).
Consider `C[C@@H](N)C1CCC(C(=O)Nc2ccncc2)CC1` (stereo partly drawn), for which, under “at 19.5 µM unless noted”, the max activity was -12.3% [at 0.08 µM] (inactive).
Regarding `Cc1cccc(-n2ncc3c(NC4CCCCCCCCCCC4)ncnc32)c1`, the max activity (at 19.5 µM unless noted) is 8.82% [at 10 µM] (inactive).
Same read-out and setting: then `COc1ccc(C#Cc2ccc([C@H]3[C@H]4CN(C(=O)NC(C)C)CC(=O)N4[C@H]3CO)cc2)cc1`, with 13% [at 10 µM] (inactive).
With `COc1ccc(C#Cc2ccc([C@@H]3[C@H](CO)N4C(=O)CN(C(=O)NC(C)C)C[C@@H]34)cc2)cc1`, the max activity is -8.81% (inactive) (at 5 µM) and -6.49% (inactive) (at 19.5 µM).
As for `COc1cccc(NC(=O)N2CC(=O)N3[C@H](C2)[C@H](c2ccc(C#CCC4CCCC4)cc2)[C@@H]3CO)c1`, the max activity (at 19.5 µM unless noted) was 38.8% [at 21 µM] (inactive).
Still for that read-out and setting: with `COc1cccc(NC(=O)N2CC(=O)N3[C@@H](CO)[C@@H](c4ccc(C#CCC5CCCC5)cc4)[C@@H]3C2)c1` the figure was 9.07% [at 21 µM] (inactive); with `COc1ccc(C#Cc2ccc([C@@H]3[C@H]4CN(C(=O)NC(C)C)CC(=O)N4[C@H]3CO)cc2)cc1`, 9.38% [at 0.6 µM] (inactive).
As to `O=C1NCC(=O)N2CCN(C(=O)Nc3cc(Cl)cc(Cl)c3)CC12` (stereo not drawn), the max activity (at 19.5 µM unless noted) was 17.6% [at 2.6 µM] (inactive).
The same measure, in the same setting: with `CC(=O)N1Cc2ncn(CC3CC3)c2C(COCC2CCOCC2)C1` (stereo not drawn) the figure was -7.3% [at 0.16 µM] (inactive); with `C=CCN1CCC2(CC1)CC(NCc1ccc(C)s1)c1ccccc1O2` (stereo not drawn), 5.11% [at 0.3 µM] (inactive); with `COc1ccc(C#Cc2ccc([C@H]3[C@@H](CO)N4C(=O)CN(C(=O)NC(C)C)C[C@@H]34)cc2)cc1`, 22.6% (inactive).
The same measure, in the same setting: with `CCCNC(=O)N1CC(=O)N2[C@@H](CO)[C@H](c3ccc(C#Cc4cccc(OC)c4)cc3)[C@@H]2C1` the figure was 15.9% (inactive); with `CCCNC(=O)N1CC(=O)N2[C@H](C1)[C@@H](c1ccc(C#Cc3cccc(OC)c3)cc1)[C@@H]2CO`, 8.44% [at 2.35 µM] (inactive).
On the same count and under the same terms, with `C/C=C/c1ccc([C@H]2[C@H]3CN(C(=O)Nc4cccc(OC)c4)CC(=O)N3[C@H]2CO)cc1` the figure was -14.5% [at 2.6 µM] (inactive).
